Assay results as given in ChEMBL document CHEMBL4513141, “CO-ADD screening of NIH (USA) - Clinical Collection” (2021).
Results with a measured potency or affinity are listed apart.

Tests used:
Klebsiella pneumoniae = conditions: Concentration 20 uM; ASSAY_TEST Inhibition of Bacterial Growth; detection method Absorption (OD600); MEDIA CAMHB; plate type 384well; NBS; CORNING #3640; time 18 hr
Candida albicans = conditions: 20 µM
Cryptococcus neoformans = conditions: Concentration 20 uM; ASSAY_TEST Inhibition of Fungal Growth; detection method Resazurin; Absorption (OD600-OD570); plate type 384well; NBS; CORNING #3640

Row | Compound | Inhibition (Klebsiella pneumoniae) | Inhibition (Candida albicans) | Inhibition (Cryptococcus neoformans)
1 | O=C1N[C@H](C(=O)O)CS1 [PROCYSTEINE] | 8.75% | 3.85% | -5.5%
2 | CCC[C@@H]1C[C@@H](C(=O)N[C@@H]([C@H]2O[C@H](SC)[C@H](O)[C@@H](O)[C@H]2O)[C@@H](C)O)N(C)C1.Cl.O [LINCOMYCIN HYDROCHLORIDE] | 17.37% | 4.06% | -3.42%
3 | CC1(C)S[C@@H]2[C@H](NC(=O)[C@H](N)c3ccc(O)cc3)C(=O)N2[C@H]1C(=O)O [AMOXICILLIN] | 10.29% | 9.25% | -2.09%
4 | O=C(NCCN1CCOCC1)c1ccc(Cl)cc1 [MOCLOBEMIDE] | 9.06% | 3.1% | -2.98%
5 | CC(=O)OCC(=O)[C@@]1(O)CC[C@H]2[C@@H]3CCC4=CC(=O)C=C[C@]4(C)[C@H]3[C@@H](O)C[C@@]21C [PREDNISOLONE ACETATE] | 12.95% | 0.73% | -1.37%
6 | O=C(O)COCCN1CCN(C(c2ccccc2)c2ccc(Cl)cc2)CC1 (centres undefined) [CETIRIZINE] | -1.38% | 3.71% | -6.19%
7 | CCCC(=O)Nc1ccc(OCC(O)CNC(C)C)c(C(C)=O)c1.Cl (centres undefined) [ACEBUTOLOL HYDROCHLORIDE] | 19.26% | 1.82% | -1.83%
8 | CCN(CC)CC1CCCCN1CC(=O)N1c2ccccc2C(=O)Nc2cccnc21 (centres undefined) [OTENZEPAD] | 12.92% | 3.03% | 3.45%
9 | CNCC[C@@H](Oc1ccccc1C)c1ccccc1.Cl [ATOMOXETINE HYDROCHLORIDE] | 2.35% | 3.59% | 5.55%
10 | CCCCNC(=O)NS(=O)(=O)c1ccc(C)cc1 [TOLBUTAMIDE] | 16.6% | 1.06% | 0.26%
11 | CC(COc1ccccc1)NC(C)C(O)c1ccc(O)cc1.Cl (centres undefined) [ISOXSUPRINE HYDROCHLORIDE] | 7.34% | 3.25% | -2.3%
12 | CC(N/C(=N\C#N)Nc1ccncc1)C(C)(C)C.O (centres undefined) | 0.13% | 1.29% | -6.76%
13 | Nc1ccc(S(=O)(=O)c2ccc(N)cc2)cc1 [DAPSONE] | 5.01% | -0.53% | 0.91%
